The source of these data is PubChem BioAssay (NCI).

A short description of test [1]: NCI Yeast Anticancer Drug Screen. Data for the rad50 strain (AID 155).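 Note: 0% = growth of vehicle-only cultures of the same strain.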 Conditions: S. cerevisiae rad50 strain growth inhibition; at 50.0 µM; stronger effect = higher value. Put shortly: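 Yeast carrying a defined DNA repair defect were exposed to test compounds, and growth was compared with vehicle-treated controls to give percent inhibition.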
Test [2] can be described thus: NCI Yeast Anticancer Drug Screen. Data for the mec2-1 strain (AID 157). The following applies: S. cerevisiae mec2-1 strain, at 50.0 µM, stronger effect = higher value. Summed up:
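Strain: mec2-1 (DNA repair/cell cycle alteration). Compound exposure, then growth measured; inhibition expressed relative to vehicle.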

A short description of test [3]: NCI Yeast Anticancer Drug Screen. Data for the sgs1 mgt1 strain (AID 161).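 Note: 0% = growth of cultures given vehicle only.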 The following applies: S. cerevisiae sgs1 mgt1 strain, at 50.0 µM, stronger effect = higher value. Put shortly:
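Genetically altered yeast, compound exposure, growth inhibition relative to vehicle.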

Test [4] is described as follows: NCI Yeast Anticancer Drug Screen. Data for the cln2 rad14 strain (AID 165).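 Note: 0% = growth equal to vehicle treated cultures.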 The following applies: S. cerevisiae cln2 rad14 strain, at 50.0 µM, stronger effect = higher value. Put shortly:
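Compounds are applied to the cln2 rad14 yeast strain, and growth is then compared with that of vehicle-treated cultures to give inhibition.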

Test [5] can be described thus: NCI Yeast Anticancer Drug Screen. Data for the bub3 strain (AID 167). The following applies: S. cerevisiae bub3 mutant strain, at 50.0 µM, stronger effect = higher value. Put shortly: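 Compounds were applied to a genetically altered yeast strain carrying a cell-cycle control defect. Growth inhibition was scored against vehicle-treated controls.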
Test [6] can be described thus: NCI Yeast Anticancer Drug Screen. Data for the mlh1 rad18 strain (AID 175). The following applies: S. cerevisiae mlh1 rad18 strain growth inhibition; at 50.0 µM; stronger effect = higher value. Summed up:
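Read-out is yeast growth inhibition, calculated against vehicle-only controls. The compound was applied to a strain engineered with DNA damage repair alterations.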

Each structure is given as a SMILES string. About 79,000 compounds went through this panel and 15% of them were active in at least one assay; those are over-represented in the sample as a whole. Values without a mark were called inactive. Calls of active or inactive are those of the source. Cut-off read from the data, not from the text of the source: active = growth inhibition above about 70%; inactive = the rest.

In the case of `O=C(O)C(Oc1ccccc1)Oc1ccccc1`, the growth inhibition was -24.7% in test [1]; -13.2% in test [2]; -11.8% in test [3]; 5.85% in test [4]; 6.6% in test [5]; -4.95% in test [6].

On to `COC(=O)c1cc([N+](=O)[O-])cc2ccccc12`, for which the growth inhibition in test [1] was 35.8%; in test [2], -24.6%; in test [3], 19.1%; in test [4], 11.3%; in test [5], 23.1%; in test [6], 0.65%.

Consider `COc1cc(CCCCC(=O)O)ccc1OC(=O)c1ccccc1`, for which the growth inhibition in test [1] is -15.6%; in test [2] it was -4.85%; in test [3], 1.85%; in test [4], 2.05%; in test [5], -6.3%; in test [6], -5.1%.

As for `N#C/C(N)=C(\C#N)NC=NCCO`, the growth inhibition is 5.35% in test [1]; 7.75% in test [2]; 13.2% in test [3]; 18% in test [4]; 10.6% in test [5]; -37.8% in test [6].

Consider `CC(=O)Oc1c(C)cc(C(=O)CO)cc1C`, for which the growth inhibition was 34.7% in test [1]; 15.4% in test [2]; 27.7% in test [3]; 6.75% in test [4]; 14.4% in test [5]; 31.8% in test [6].

With `O=C(NC(=O)C1CCC(=O)N1Cc1ccccc1)NC1CCC(=O)N1Cc1ccccc1` (stereo not given), the growth inhibition is 3.35% in test [1]; 3.1% in test [2]; -26.1% in test [3]; 1.8% in test [4]; 0.85% in test [5]; 17.2% in test [6].

As for `CCCNC(=O)c1ccc(Cl)cc1Cl`, the growth inhibition in test [1] is 29.8%; in test [2] it was 7.85%; in test [3] it was 18.4%; in test [4] it was -12.2%; in test [5], -12.5%; in test [6], 27.1%.

As for `CCCCCCCCCCCCCCCCn1cnc2c(=S)nc[nH]c21`, the growth inhibition in test [1] was -22.1%; in test [2], -5.25%; in test [3], -19.1%; in test [4], -4.75%; in test [5], 0.5%; in test [6], -6.9%.

In the case of `CCC1(C#N)N=C(c2ccccc2)c2ccccc2N1C(=O)OC` (stereo not given), the growth inhibition in test [1] was 5.7%; in test [2], -1.9%; in test [3] it was 17.8%; in test [4], -28.9%; in test [5] it was -35.5%; in test [6], 18.1%.

On to `SCc1ccc(-c2ccc(CS)cc2)cc1`, for which the growth inhibition was 4.65% in test [1]; 2.55% in test [2]; 40% in test [3]; 39.8% in test [4]; 39.1% in test [5]; 23.3% in test [6].

Take `CC(C)CC(N)C(=O)NC(Cc1c[nH]c2ccccc12)C(N)=O` (stereo not given): the growth inhibition is -8.85% in test [1]; 3.35% in test [2]; 18.1% in test [3]; -2.4% in test [4]; 22.4% in test [5]; 10.5% in test [6].

With `CN(C)c1nc(NN)c2c(-c3ccccc3)c(-c3ccccc3)oc2n1`, the growth inhibition in test [1] is 10.2%; in test [2] it was 3.9%; in test [3] it was 2.3%; in test [4] it was 9.35%; in test [5], 20.2%; in test [6], -11.2%.

`COc1ccc(-c2cc(=O)c3c(O)c(OC)c(O)c(OC)c3o2)cc1OC`: the growth inhibition in test [1] is -0.4%; in test [2], -37.5%; in test [3], 5.1%; in test [4], 5.15%; in test [5], 29.7%; in test [6] it was 20%.

As for `CC(=O)OC1CC2CC3C(C)CCC3(C2(C)C)C1(C)O` (stereo not given), the growth inhibition was -12.9% in test [1]; -0.25% in test [2]; -0.7% in test [3]; 0.7% in test [4]; 11.4% in test [5]; -11.5% in test [6].

For `O=C(NNC(=O)c1cccc2ccccc12)c1ccccc1F`, the growth inhibition in test [1] is -16.6%; in test [2], -12.6%; in test [3], -13.9%; in test [4] it was 1.35%; in test [5], -11.6%; in test [6] it was -15.9%.

Consider `O=C1CC2c3ccccc3C(O)(CC1=O)c1ccccc12`, for which the growth inhibition in test [1] is 16.2%; in test [2], 6.7%; in test [3], 11.7%; in test [4], 15.2%; in test [5] it was -16.6%; in test [6] it was 19.2%.

Regarding `CCC(/C=C/C(C)C1CCC2C3CC=C4CC(OC(=O)Nc5ccccc5)CCC4(C)C3CCC12C)C(C)C` (stereo not given), the growth inhibition is -6.65% in test [1]; 2.1% in test [2]; -4.9% in test [3]; 77.2% (active) in test [4]; 5.55% in test [5]; 57.5% in test [6].

In the case of `Nc1ccc(-c2csc(Nc3ccnc4cc(Cl)ccc34)n2)cc1`, the growth inhibition in test [1] was -1.75%; in test [2] it was -5.4%; in test [3], 4.25%; in test [4], -7.85%; in test [5], 18.9%; in test [6], 7.6%.

`Cc1ccc(S(=O)(=O)n2nc(C3OC(CO)C(O)C3O)c(O)c2C(N)=O)cc1` (stereo not given): the growth inhibition in test [1] is -36.5%; in test [2], 16.6%; in test [3] it was -14.8%; in test [4] it was 38.1%; in test [5] it was -3%; in test [6] it was 22.8%.

Turning to `O=C(c1ccccc1)C(C(c1ccc(Cl)cc1)N1CCOCC1)N1CCOCC1` (stereo not given), the growth inhibition in test [1] was 5.15%; in test [2], 2.75%; in test [3], 16.8%; in test [4], 19.9%; in test [5], 10.7%; in test [6], 7.65%.
